# Experimental data taken from ChEMBL document CHEMBL1961873, “Compounds: GSK PKIS; Assays: Nanosyn kinase panel” (2012).
# Values joined by “and” are separate entries in the source; they are usually repeats but may differ in a detail not shown here. Equal values may be shown once.
# Tests used:
# [1] = target: Platelet-derived growth factor receptor beta (Homo sapiens) (UniProt P09619); conditions: at 1 µM;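 note: each value is a mean percent inhibition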
# [2] = target: Tyrosine-protein kinase FRK (Homo sapiens) (UniProt P42685); conditions: at 0.1 µM
# [3] = target: Tyrosine-protein kinase FRK (Homo sapiens) (UniProt P42685); conditions: at 1 µM
# [4] = target: Protein-tyrosine kinase 2-beta (Homo sapiens) (UniProt Q14289); conditions: at 0.1 µM
# [5] = target: Protein-tyrosine kinase 2-beta (Homo sapiens) (UniProt Q14289); conditions: at 1 µM
# [6] = target: Proto-oncogene tyrosine-protein kinase receptor Ret (Homo sapiens) (UniProt P07949); conditions: at 0.1 µM
# Proto-oncogene tyrosine-protein kinase receptor Ret (Homo sapiens), sequence (P07949 whole entry): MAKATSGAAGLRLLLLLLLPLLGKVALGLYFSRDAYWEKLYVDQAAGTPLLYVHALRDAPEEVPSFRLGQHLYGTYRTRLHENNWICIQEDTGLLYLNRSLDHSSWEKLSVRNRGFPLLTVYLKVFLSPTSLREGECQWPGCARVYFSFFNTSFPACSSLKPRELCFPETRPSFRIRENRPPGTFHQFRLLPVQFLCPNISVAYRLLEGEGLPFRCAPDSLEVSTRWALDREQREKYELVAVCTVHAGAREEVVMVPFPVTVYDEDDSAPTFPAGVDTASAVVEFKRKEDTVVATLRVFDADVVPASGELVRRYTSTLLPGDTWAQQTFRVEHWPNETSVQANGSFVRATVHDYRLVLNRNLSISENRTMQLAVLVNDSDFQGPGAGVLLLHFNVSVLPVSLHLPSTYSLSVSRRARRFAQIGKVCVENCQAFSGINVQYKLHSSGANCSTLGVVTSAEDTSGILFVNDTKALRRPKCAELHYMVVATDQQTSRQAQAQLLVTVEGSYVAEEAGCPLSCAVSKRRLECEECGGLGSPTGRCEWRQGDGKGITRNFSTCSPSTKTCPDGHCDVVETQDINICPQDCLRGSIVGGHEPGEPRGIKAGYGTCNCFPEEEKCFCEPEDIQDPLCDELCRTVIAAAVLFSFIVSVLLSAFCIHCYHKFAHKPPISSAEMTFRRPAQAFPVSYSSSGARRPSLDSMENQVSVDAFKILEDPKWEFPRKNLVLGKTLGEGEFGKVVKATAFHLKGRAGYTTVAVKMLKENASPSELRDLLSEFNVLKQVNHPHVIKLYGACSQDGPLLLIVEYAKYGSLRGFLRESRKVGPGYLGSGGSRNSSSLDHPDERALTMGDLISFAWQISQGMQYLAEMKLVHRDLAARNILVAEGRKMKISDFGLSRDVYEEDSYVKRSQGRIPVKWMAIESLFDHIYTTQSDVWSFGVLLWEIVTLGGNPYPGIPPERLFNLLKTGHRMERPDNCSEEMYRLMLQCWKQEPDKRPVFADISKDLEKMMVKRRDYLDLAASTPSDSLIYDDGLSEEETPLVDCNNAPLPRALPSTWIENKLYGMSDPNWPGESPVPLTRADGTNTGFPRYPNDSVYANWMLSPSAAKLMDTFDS
# [7] = target: Proto-oncogene tyrosine-protein kinase receptor Ret (Homo sapiens) (UniProt P07949); conditions: at 1 µM
# [8] = tested on: Proto-oncogene tyrosine-protein kinase receptor Ret (Homo sapiens), P07949 [V804L]; conditions: at 0.1 µM
# Proto-oncogene tyrosine-protein kinase receptor Ret (Homo sapiens), P07949 [V804L], sequence (P07949 whole entry V804L): as the sequence (P07949 whole entry) above, with V804L counted along it
# [9] = tested on: Proto-oncogene tyrosine-protein kinase receptor Ret (Homo sapiens), P07949 [V804L]; conditions: at 1 µM
# [10] = tested on: Proto-oncogene tyrosine-protein kinase receptor Ret (Homo sapiens), P07949 [Y791F]; conditions: at 0.1 µM
# Proto-oncogene tyrosine-protein kinase receptor Ret (Homo sapiens), P07949 [Y791F], sequence (P07949 whole entry Y791F): as the sequence (P07949 whole entry) above, with Y791F counted along it
# [11] = tested on: Proto-oncogene tyrosine-protein kinase receptor Ret (Homo sapiens), P07949 [Y791F]; conditions: at 1 µM
# [12] = target: Macrophage-stimulating protein receptor (Homo sapiens) (UniProt Q04912); conditions: at 0.1 µM
# [13] = target: Macrophage-stimulating protein receptor (Homo sapiens) (UniProt Q04912); conditions: at 1 µM
# [14] = target: Proto-oncogene tyrosine-protein kinase ROS (Homo sapiens) (UniProt P08922); conditions: at 0.1 µM
# Proto-oncogene tyrosine-protein kinase ROS (Homo sapiens), sequence (P08922 whole entry): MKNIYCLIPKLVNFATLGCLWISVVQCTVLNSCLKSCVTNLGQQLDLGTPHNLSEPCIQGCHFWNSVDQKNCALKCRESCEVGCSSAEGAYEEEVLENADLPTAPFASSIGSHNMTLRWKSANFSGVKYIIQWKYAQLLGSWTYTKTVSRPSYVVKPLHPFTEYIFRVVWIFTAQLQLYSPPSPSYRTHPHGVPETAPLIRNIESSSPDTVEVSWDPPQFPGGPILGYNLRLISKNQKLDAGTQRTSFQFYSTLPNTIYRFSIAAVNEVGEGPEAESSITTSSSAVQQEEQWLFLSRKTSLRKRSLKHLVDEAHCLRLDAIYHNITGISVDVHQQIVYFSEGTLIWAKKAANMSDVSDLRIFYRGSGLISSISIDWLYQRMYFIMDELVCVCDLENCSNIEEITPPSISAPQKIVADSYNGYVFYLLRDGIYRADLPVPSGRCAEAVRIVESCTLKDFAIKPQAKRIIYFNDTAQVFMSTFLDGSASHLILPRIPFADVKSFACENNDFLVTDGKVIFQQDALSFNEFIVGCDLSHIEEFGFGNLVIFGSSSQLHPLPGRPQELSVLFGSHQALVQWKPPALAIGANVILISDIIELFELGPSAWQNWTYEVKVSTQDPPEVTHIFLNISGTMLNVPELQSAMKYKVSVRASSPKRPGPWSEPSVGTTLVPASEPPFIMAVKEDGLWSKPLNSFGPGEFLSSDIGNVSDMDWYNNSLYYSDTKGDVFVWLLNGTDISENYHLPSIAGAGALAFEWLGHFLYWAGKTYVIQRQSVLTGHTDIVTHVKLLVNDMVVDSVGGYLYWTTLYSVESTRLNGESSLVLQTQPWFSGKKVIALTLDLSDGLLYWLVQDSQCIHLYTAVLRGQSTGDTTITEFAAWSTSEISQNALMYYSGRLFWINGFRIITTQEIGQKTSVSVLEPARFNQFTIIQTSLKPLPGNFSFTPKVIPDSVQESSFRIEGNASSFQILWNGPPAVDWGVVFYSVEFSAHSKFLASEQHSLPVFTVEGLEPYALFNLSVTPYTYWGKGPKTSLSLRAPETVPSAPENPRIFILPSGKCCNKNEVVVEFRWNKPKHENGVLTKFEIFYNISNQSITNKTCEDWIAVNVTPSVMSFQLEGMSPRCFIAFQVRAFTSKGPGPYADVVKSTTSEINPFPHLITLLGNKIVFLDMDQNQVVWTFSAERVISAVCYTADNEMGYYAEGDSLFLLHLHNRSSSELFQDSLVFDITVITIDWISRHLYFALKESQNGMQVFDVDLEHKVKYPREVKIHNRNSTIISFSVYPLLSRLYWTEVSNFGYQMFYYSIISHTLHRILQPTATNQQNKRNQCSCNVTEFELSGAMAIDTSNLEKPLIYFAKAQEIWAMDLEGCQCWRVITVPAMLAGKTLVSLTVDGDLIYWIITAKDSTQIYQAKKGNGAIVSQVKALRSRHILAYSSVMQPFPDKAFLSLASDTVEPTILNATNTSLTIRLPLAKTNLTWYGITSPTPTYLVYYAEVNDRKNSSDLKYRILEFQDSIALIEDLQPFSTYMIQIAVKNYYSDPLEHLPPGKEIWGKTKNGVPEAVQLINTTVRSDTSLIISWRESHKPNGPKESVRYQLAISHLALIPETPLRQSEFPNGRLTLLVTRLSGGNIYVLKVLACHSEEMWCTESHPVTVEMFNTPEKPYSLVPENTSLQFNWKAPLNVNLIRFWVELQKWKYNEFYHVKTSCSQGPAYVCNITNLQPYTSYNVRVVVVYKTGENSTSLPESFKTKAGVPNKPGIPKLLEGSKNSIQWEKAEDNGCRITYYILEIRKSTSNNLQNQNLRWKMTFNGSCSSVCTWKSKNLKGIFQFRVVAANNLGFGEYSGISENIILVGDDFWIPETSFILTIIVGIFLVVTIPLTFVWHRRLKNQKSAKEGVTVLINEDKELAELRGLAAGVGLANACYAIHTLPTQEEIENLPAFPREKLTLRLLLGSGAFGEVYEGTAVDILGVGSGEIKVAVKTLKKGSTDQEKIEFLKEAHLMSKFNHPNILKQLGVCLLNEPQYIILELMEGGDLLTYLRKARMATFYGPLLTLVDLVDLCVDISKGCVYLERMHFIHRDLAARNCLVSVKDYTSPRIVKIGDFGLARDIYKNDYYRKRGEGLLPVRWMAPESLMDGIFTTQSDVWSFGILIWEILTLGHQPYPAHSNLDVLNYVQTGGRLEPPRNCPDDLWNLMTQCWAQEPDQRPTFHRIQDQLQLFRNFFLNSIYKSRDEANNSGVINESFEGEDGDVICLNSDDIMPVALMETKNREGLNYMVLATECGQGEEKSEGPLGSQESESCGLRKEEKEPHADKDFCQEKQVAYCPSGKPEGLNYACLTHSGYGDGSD
# [15] = target: Proto-oncogene tyrosine-protein kinase ROS (Homo sapiens) (UniProt P08922); conditions: at 1 µM
# [16] = target: Proto-oncogene tyrosine-protein kinase Src (Homo sapiens) (UniProt P12931); conditions: at 0.1 µM
# [17] = target: Proto-oncogene tyrosine-protein kinase Src (Homo sapiens) (UniProt P12931); conditions: at 1 µM
# [18] = target: Tyrosine-protein kinase Srms (Homo sapiens) (UniProt Q9H3Y6); conditions: at 0.1 µM
# Tyrosine-protein kinase Srms (Homo sapiens), sequence (Q9H3Y6 whole entry): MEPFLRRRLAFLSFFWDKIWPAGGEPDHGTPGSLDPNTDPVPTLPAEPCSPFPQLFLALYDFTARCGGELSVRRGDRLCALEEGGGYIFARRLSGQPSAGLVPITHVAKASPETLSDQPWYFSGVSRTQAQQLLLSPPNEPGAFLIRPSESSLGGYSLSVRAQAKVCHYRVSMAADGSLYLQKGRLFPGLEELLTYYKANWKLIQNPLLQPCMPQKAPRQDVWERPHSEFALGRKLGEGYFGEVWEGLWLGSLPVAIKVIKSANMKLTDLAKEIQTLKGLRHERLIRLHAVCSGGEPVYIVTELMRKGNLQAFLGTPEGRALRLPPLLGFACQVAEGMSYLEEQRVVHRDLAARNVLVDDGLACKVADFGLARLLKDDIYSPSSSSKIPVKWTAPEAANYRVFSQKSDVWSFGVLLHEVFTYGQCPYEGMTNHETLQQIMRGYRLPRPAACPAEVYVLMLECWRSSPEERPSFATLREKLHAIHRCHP
# [19] = target: Tyrosine-protein kinase Srms (Homo sapiens) (UniProt Q9H3Y6); conditions: at 1 µM
# [20] = target: Tyrosine-protein kinase SYK (Homo sapiens) (UniProt P43405); conditions: at 0.1 µM;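 note: reported percentages are mean inhibition values for SYK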
# Platelet-derived growth factor receptor beta (Homo sapiens), sequence (P09619 whole entry): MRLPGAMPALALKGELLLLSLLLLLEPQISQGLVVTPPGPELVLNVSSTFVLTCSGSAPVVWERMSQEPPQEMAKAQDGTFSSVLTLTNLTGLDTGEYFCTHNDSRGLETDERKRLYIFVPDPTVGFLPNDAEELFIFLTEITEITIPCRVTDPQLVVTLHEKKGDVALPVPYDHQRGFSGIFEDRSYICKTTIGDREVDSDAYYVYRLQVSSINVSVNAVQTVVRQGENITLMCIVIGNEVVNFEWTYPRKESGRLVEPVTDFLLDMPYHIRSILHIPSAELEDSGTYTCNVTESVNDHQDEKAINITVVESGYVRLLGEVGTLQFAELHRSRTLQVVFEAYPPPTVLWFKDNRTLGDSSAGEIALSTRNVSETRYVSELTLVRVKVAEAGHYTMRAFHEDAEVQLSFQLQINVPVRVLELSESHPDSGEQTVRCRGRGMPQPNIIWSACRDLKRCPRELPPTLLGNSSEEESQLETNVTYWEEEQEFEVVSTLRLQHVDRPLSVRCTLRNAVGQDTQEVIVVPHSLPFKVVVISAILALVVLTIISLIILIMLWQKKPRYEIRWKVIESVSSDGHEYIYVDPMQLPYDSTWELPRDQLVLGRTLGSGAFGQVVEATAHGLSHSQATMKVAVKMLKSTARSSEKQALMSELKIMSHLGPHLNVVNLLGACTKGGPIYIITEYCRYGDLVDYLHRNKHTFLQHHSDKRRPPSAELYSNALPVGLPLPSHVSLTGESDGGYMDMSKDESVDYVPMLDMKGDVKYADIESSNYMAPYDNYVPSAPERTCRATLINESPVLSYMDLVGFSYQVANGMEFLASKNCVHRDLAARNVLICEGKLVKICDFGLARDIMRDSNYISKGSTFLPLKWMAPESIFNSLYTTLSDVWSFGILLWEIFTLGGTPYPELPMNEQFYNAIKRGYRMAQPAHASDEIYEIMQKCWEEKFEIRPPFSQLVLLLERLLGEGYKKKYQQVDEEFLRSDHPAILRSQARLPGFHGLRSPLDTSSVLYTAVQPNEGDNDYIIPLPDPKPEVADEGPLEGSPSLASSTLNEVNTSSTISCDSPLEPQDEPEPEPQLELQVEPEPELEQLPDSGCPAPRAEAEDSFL
SMILES,inhibition [1],inhibition [2],inhibition [3],inhibition [4],inhibition [5],inhibition [6],inhibition [7],inhibition [8],inhibition [9],inhibition [10],inhibition [11],inhibition [12],inhibition [13],inhibition [14],inhibition [15],inhibition [16],inhibition [17],inhibition [18],inhibition [19],inhibition [20]
CC1=C(C(=O)Nc2ccc3[nH]ncc3c2)C(c2ccc(F)cc2)N=C(c2ccc(C(F)(F)F)nc2)N1 (stereo not drawn),5.78%,-0.24%,1.73%,6.19%,8.2%,7.82%,38.6%,5.19%,26.6%,9.49%,43%,7.5%,5.38%,4.98%,14.9%,-1.49%,9.03%,1.74%,1.21%,3.11%
CS(=O)(=O)CCNCc1ccc(-c2ccc3ncnc(Nc4ccc(OCc5cccc(C(F)(F)F)c5)cc4)c3c2)o1,13.6%,2.67%,3.25%,1.85%,12.6%,3.22%,2.84%,3.51%,7.73%,5.55%,6.5%,-1.41%,3.05%,6.2%,8.72%,9.03%,15.8%,-3.48%,-3.22%,-1.19%
O=C(O[C@H]1CN[C@H](C#Cc2cc3ncnc(Nc4ccc5c(cnn5Cc5ccccc5)c4)c3s2)C1)N1CCOCC1,6.66%,0.07%,-1.26%,1.18%,-1.26%,2.44%,4.66%,2.83%,4.7%,2.45%,8.34%,0.29%,2.37%,1.38%,-0.29%,0.01%,-0.98%,-0.4%,2.01%,0.27%
CS(=O)(=O)CCNCc1ccoc1-c1ccc2ncnc(Nc3ccc(OCc4ccccc4)cc3)c2c1,5.15%,-0.85%,0.98%,0.12%,1.57%,3.73%,0.18%,8.41%,9.53%,4.19%,9.63%,1.78%,-1.8%,0.39%,2%,3.56%,4.6%,-1.68%,-0.79%,-2.93%
CN1CCC(C(=O)Nc2n[nH]c3nc(-c4ccc(O)cc4)c(Br)cc23)CC1,22.6% and 17.3%,1.77% and -0.83%,2.31% and 3.98%,10.8% and -4.15%,12.9% and 6.02%,7.08% and 5.43%,9.97% and 0.25%,4.68% and 1.68%,–,4.94% and 4.6%,20.8% and 5.43%,-1.02% and 7.11%,6.18% and 11.8%,5.2% and 4.89%,10.4% and 1.96%,6.76% and 6.26%,9.87% and 8.29%,-2.12% and 1.04%,-1.75% and -1%,-0.18% and 0.92%
Nc1ncnc2occ(-c3ccc(NC(=O)Nc4cc(C(F)(F)F)ccc4F)cc3)c12,86.7% and 81.4%,2.63% and 2.3%,19.1% and 11.8%,4.45% and -2.3%,–,85.3% and 84.5%,90.7% and 88.5%,68.3% and 62.2%,84.7% and 81.1%,79.2% and 72.6%,85.5% and 86.1%,6.58% and -2.93%,12.2% and 2.9%,4.91% and 3.1%,28.1% and 13.7%,10.1% and 1.77%,48.3% and 31.9%,0.41% and -0.6%,0.84% and 0.62%,-4.8% and -1.07%
COc1ccccc1-c1cc(/C=C2\C(=O)Nc3ncc(Br)cc32)cc(Br)c1O,11.6%,0.6%,2.12%,15.6%,39.1%,2.23%,11.1%,9.25%,12%,12.6%,13.2%,2.48%,7.63%,7.94%,26.1%,4.87%,17.1%,2.16%,14.7%,-6.56%
Fc1cccc(COc2ccc(Nc3ncncc3C#Cc3ccccc3)cc2Cl)c1,8.55%,1.23%,1.62%,13.9%,15.1%,-0.25%,5.48%,5.31%,11.9%,5.33%,15.1%,1.12%,1.28%,7.63%,4.43%,4.7%,9.06%,-1.92%,-0.3%,-5.72%
CN1CCC(n2cnc(-c3ccc(F)cc3)c2-c2ccnc(NCCO)n2)CC1,20.7%,0.17%,1.02%,6.77%,18%,1.17%,1.73%,4.71%,10.8%,5.21%,15.2%,-0.99%,-1.06%,6.65%,2.72%,2.31%,7.94%,-0.64%,-0.42%,-2.08%
CN(c1ccc(NC(=O)NCCN2CCOCC2)cc1)c1ccnc(Nc2ccc(CS(C)(=O)=O)cc2)n1,77.1%,1.69%,0.89%,11.2%,57.8%,16.5%,58.5%,13.2%,48.9%,29.1%,73.6%,4.51%,15.6%,9.47%,43.5%,4.5%,18.4%,-1.89%,1.22%,-3.19%
COc1cc2c(cc1Nc1nc(Nc3cccc(F)c3C(N)=O)c3cc[nH]c3n1)N(C(=O)CN1CCN(C(C)C)CC1)CC2,5.17%,0.37%,1.24%,57.7%,93.4%,1.04%,5.75%,1.85%,7.87%,1.11%,6.08%,-1.39%,-1.15%,31.6%,73.7%,4.53%,11.8%,-1.09%,0.82%,3.25%
CNC(=O)c1cncc(/C=C/c2ccccc2C)c1,20.1%,1.01%,1.8%,5.28%,5.23%,3.93%,6.36%,5.6%,11.8%,2.57%,12.3%,1.43%,5.25%,4.35%,5.86%,8.47%,13.7%,1.18%,0.97%,-0.75%
CCN1CCC(C(=O)Nc2n[nH]c3nnc(-c4cccc(F)c4F)cc23)CC1,4.95%,0.31%,1.25%,-2.3%,1.39%,2.54%,-1.84%,4.84%,8.91%,3.29%,3.53%,0.53%,0.25%,-1.03%,3.74%,-1.14%,-2.38%,1.44%,2.12%,0.98%
CCCNc1cccc(-n2ncc3c(N/N=C/c4ccncc4)ncnc32)c1,78.8%,0.57%,3.14%,2.47%,12.2%,15%,54.7%,7.89%,40.7%,16.4%,65.2%,11.7%,57.9%,6.09%,33.4%,19.5%,81.8%,4.26%,7.86%,3.8%
